# Laboratory results taken from the supplement of paper PMC6555819.
# Columns and labels:
# Experiment in all cases: PBM binding z-score (relative to random genomic background probes); higher = stronger binding; sequences stand for … in GC…GCGATTGACAGCGTAGAATGAAGG
# [1] = test system: LXRa:RXRa (NR concentration 270 nM, RXRa partner concentration 90 nM)
# Outline: (§1)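 Each nuclear receptor dimer, without ligand, was incubated for 1 h on custom Agilent 4×180K protein-binding microarrays. Binding was detected with antibodies against each partner (one per run), and scanned fluorescence was regression-normalized. The binding z-scores are referenced to random human genomic background probes.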
# [2] = test system: LXRa homodimer (NR concentration 270 nM)
# Outline: as §1
# [3] = test system: LXRb homodimer (NR concentration 270 nM)
# Outline: as §1
# [4] = test system: PPARa:RXRa (NR concentration 270 nM, RXRa partner concentration 90 nM)
# Outline: as §1
# [5] = test system: PPARg:RXRa (NR concentration 180 nM, RXRa partner concentration 90 nM)
# Outline: as §1
# [6] = test system: PPARg:RXRa 270nM:90nM, anti-RXR (NR concentration 270 nM, RXRa partner concentration 90 nM)
# Outline: as §1
# [7] = test system: PPARg:RXRa 30nM:10nM, anti-RXR (NR concentration 30 nM, RXRa partner concentration 10 nM)
# Outline: as §1
# [8] = test system: PPARg:RXRa 90nM:30nM, anti-RXR (NR concentration 90 nM, RXRa partner concentration 30 nM)
# Outline: as §1
# [9] = test system: PPARg:RXRa DBDmut IVT, anti-RXR (DBD mutation: RXRa K156A/R161A, NR concentration 270 nM, RXRa partner concentration 90 nM)
# Outline: as §1
Sequence,PBM binding z-score [1],PBM binding z-score [2],PBM binding z-score [3],PBM binding z-score [4],PBM binding z-score [5],PBM binding z-score [6],PBM binding z-score [7],PBM binding z-score [8],PBM binding z-score [9]
CCTAGTGGGCCAAGGTCATTGATCAGTCAAAGCA,2.91,0.693,-0.381,3.87,4.1,4.29,1.64,3.71,3.98
CGTCCAAGGTCACGGTCAGTGAAAGAGACTCGAA,6.12,0.892,0.155,6.27,7.75,7.26,4.16,6.37,4.83
TAGCCTAGGTCATGCGGGACAGTATAGTGTCGGC,2.99,0.386,-0.0861,3.53,2.48,2.57,0.321,1.17,1.71
CAAAATAGGTCACGAAAGGTCAAAGTCGAATGAC,8.64,8.09,3.59,6.79,10.4,8.59,7.39,8.59,7.95
CAAACCAGGTCAAGAGGTCAAAGTCCGCTTCCCG,6.66,6.64,1.8,6.68,8.56,7.51,5.51,7.2,5.93
ATCGAAAGGTCCACGAGGTGAGTATACACCGTTT,0.186,-0.0739,-0.26,0.734,0.818,0.448,0.0544,0.533,0.0323
CCTCGGAGGACAGAAGGTCAAAGCTGTCCGCTTT,4.02,1.82,-0.421,3.67,0.66,2.18,-0.0409,1.41,0.187
CGCACTAGGTCATCCAGGACAGTGAATACATTGA,2.83,0.736,0.107,4.49,7.36,6.27,3.65,5.62,7.71
AGTCAAAGTTCAGGACGAGGTAACGTTAAGCACG,3.74,1.1,0.0351,3.34,4.29,4.64,2.03,3.86,-0.183
CGTCAAAGGTCAGAGAGGTCAGTGAATGCCGAGT,6.59,4.99,1.76,6.13,7.66,7.15,4.06,6.28,4.14
GCTGCTAGGTCAACTGATGGTCAACTAAAGCTCG,3.47,0.653,0.415,3.72,3.01,3.06,0.746,2.31,4.87
CCAGACAGGTGAGAAGGTAACTCAGCCTCGATTA,0.435,0.0228,-0.0173,0.833,0.522,0.838,0.0404,0.628,1
CCTACTCGGCCAAAAAGGTCATTGATGCCGATAA,4.55,4.59,0.927,4.87,1.91,3.11,0.833,2.27,1.1
CGTCAAAGTCCAAGGTAACGTAACAGAAAGCAGC,-0.0963,0.0661,-0.271,0.351,0.688,0.296,0.129,0.303,0.295
TAGCCTAAGTCATGCGGGCCAGTATAGTGTCGGC,-0.396,-0.595,-1.13,-0.167,-0.117,-0.602,-0.673,-0.77,-0.333
CGAACTAGGTCAAGGCCAGTGAATCTCCGCACGC,2.42,0.284,-0.563,5.04,7.33,6.58,3.87,6.13,8.07
AGCGAAAGGTCGAGGTGAGTATAGAGAAAGGGAA,3.18,-0.189,-0.246,4.51,3.81,4.31,1.4,3.37,0.228
AATACAGGGTAACTAGGCCAGAGTAGGTACGAAT,0.106,-0.23,-0.0777,2.01,2.82,2.44,0.877,1.88,3.4
ATATGTAGGTTAGGGTCAGTCAGAAAGTAGGGAA,2.82,0.758,1.69,4.61,6.72,5.54,3.24,4.97,6.27
TAGCCTAGGGCATTCAGGGGCCAGTATAGAAAGC,-0.052,-0.233,-0.352,0.0278,0.0283,-0.154,-0.552,-0.385,-0.268
AGAACGAGGTCACGCTGAGTTGATAGCAGAGTAG,6.2,0.912,0.705,6.34,9.52,8.1,6.32,7.52,6.78
CGAACAAGGTCACCAGGACAGTGAAGAGGTTGGA,5.26,0.443,0.736,6.12,7.8,7.38,3.87,6.13,5.38
CCTTACGGGTCCCTCCAGGTTATAGCATCGGAGT,-0.148,-0.112,-0.475,-0.0853,-0.172,-0.6,-0.679,-0.697,-1.14
GATACAGGGTCAAGGTCAGAGTACGCGTATTGAT,5,1.48,0.776,5.88,7.68,6.67,4.07,5.8,2.93
TTACCAAGGTCAAGGTCGTTGATCCCTCTGTAGA,5.51,3.05,1.11,5.9,6.32,6.38,3.44,5.46,3.67
AGTCAAACTTCAGGACGAGGTAACGTAAAGCACG,-0.137,-0.0988,-0.504,0.0838,0.919,-0.132,0.281,-0.00758,-0.522

Sequence,PBM binding z-score [1],PBM binding z-score [2],PBM binding z-score [3],PBM binding z-score [4],PBM binding z-score [5],PBM binding z-score [6],PBM binding z-score [7],PBM binding z-score [8],PBM binding z-score [9]
AGTCAAAGTGCATCTAGGTAACGTAAGATATGCT,0.188,-0.289,-0.415,1.21,2,2.08,0.727,1.47,0.592
CGAACAAGGTCATCCAGGACAGTGAATACATTGA,5.83,1.43,1.27,5.9,6.4,6.17,2.72,5.1,4.74
GCTGCGAGGTCAACTGATGGTCAGCTAAAGCTCG,5.87,1.54,1.67,6.02,6.28,6.33,2.91,5.05,3.65
GATACAGGGTCAGCTACAGGCCAGAGTATGGAAA,2.54,-0.531,-0.596,4.88,4.13,3.43,0.683,2.17,1.22
CGAACTAGGTCAAAGGACATTGAAAGGCGACGTA,2.7,0.172,-0.137,6.03,10.8,8.84,9.04,10.6,8.06
CGAACTAGGTCATTGACAGGACAGTGGATAGTAA,2.74,0.471,0.232,4.75,7.3,6.07,3.68,5.3,8.44
CCTGCGAGGTCATGGTCAGCTAATCTACAGTATG,5.55,1.41,0.772,5.87,5.93,5.94,2.34,4.57,3.79
CCGACTGGGGCAAGGTCACCATAACGCACAGCCA,2.82,0.471,-0.792,4.2,4.78,4.63,2.12,3.78,3.03
CAAACTAGGTCACGAGAGGTCAAAGTCGAATGAC,8.28,8.5,2.4,6.78,10.7,8.59,6.83,8.87,8.71
CGAACGAGGTCATCCAGGACAGTGAATACATTGA,6.03,1.53,1.78,6.37,7.79,7.07,3.9,6.1,5.37
TGTATGAGGTTAAAGATCAGGGAACGTGGCGTCG,3.09,0.262,1.41,4.16,4.1,5.21,3,4.93,0.702
CCTACTGGGCCTAAGGTCATTGATTCCAATGCTC,2.93,2.32,0.209,4.53,7.98,8.17,7.15,8.08,1.25
CGAACGAGGTCATTGACAGGACAGTGAATAGTAA,6.11,1.41,1.44,6.13,6.82,6.46,3.58,6.21,5.35
TTGCCAAGGTGAAAGGTCGTTGATGCACGCCTTG,3.11,-0.0355,-0.723,5.16,8.02,7.51,6.32,8.1,1.69
CGTCCAAGGACAATGCTAGGTCAGTGAAAGCATT,0.187,0.593,-0.885,0.16,,-0.429,-0.602,-0.31,0.442
CGTCCGAGGTCATAGGAGGTCAGTGAAGACAGAT,7.86,5.54,1.19,,6.96,6.5,2.81,5.53,3.62
TGTCAACGTTCAAAGGTAACGTAAGTATCCACAC,0.794,-0.182,0.0417,,2.58,2.69,1.18,2.07,-0.155
CGAACGAGGTCACCAGGACAGTGAAGAGGTTGGA,5.61,0.912,0.295,,8.9,7.66,5.23,6.73,5.64
ATTTGTAGGTTACATCCGGGTCATTCAGGCTATG,5.11,2.84,1.83,,4.22,4.28,2.12,3.26,6.92
AACGAAAGGTCGAAGGTGAGTATACCCACCCGAA,3.94,0.129,0.37,,4.7,4.9,2.35,3.92,0.349
CGTCCAAGGTTAAGGTCAGTGAAAGAGACTCGAA,3.28,0.367,-0.224,,2.06,2.6,0.541,1.49,1.47
CGAACAAGGTCATTGACAGGACAGTGAATAGTAA,5.4,1.2,1.12,,5.6,5.66,2.36,4.75,4.08
TTACCAAGGTGAAAGGTCGTTGCTGCACGCCTTG,3.07,0.401,-0.185,,8.98,7.85,8.63,8.9,2.97
CGTCCAAGGTCGAAGGTCAGTGAAGAGATGACGG,3.14,0.000668,-0.645,,5.43,5.79,3.26,5.18,0.518
AATACAGGGTCACGAGGCCAGAGTAGGTACGAAT,6,1.22,0.897,,8.68,7.43,4.39,6.65,3.9
CCTACTGGGCCAAAAAGTTCATTGATGCCGATAA,1.47,2.92,-0.369,,1.09,1.53,0.0164,1.05,3.74
